High-throughput results (PubChem BioAssay)
Most compounds without a hit are left out; they make up all but 2.6% or so of the library.
HepG2 tox-1 = counter-screen for TGF-b inhibitors: cytotoxicity in HepG2 cells; Potency, µM (series often up to 46.1 µM), most hits filed as cytotoxic; AID 588856; 410,000 compounds, 0.76% hits; HepG2 CAGA-GFP viability, ATP luminescence, 18 h
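HepG2 CAGA-GFP cells (1000/well, DMEM with 1% FBS) received compound, then TGF-beta at 500 pg/mL final, and were incubated 18 hours at 37 degrees C. Viability was read by CellTiter-Glo luminescence. Media-only wells were set as complete cell-killing and DMSO as no toxicity.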
ATXN2 expr inh = ATXN2 expression inhibition; AID 1745845; HEK-293 ATXN2-luciferase reporter, luminescence, 24 h; 360,000 compounds, 0.72% hits; Potency, µM (highest dose often 57 µM), hits mostly inhibitors; further: nearly all actives have a fitted effect of over 55% in size
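qHTS (up to 57 uM final) was run with 24 h compound exposure of reporter cells at 37 °C. Each well was multiplexed: SteadyGlo luminescence measured ATXN2-luciferase expression after a fluorogenic Gly-Phe-AFC viability readout (25 uM final).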
uPA generation = cell surface uPA generation inhibition; Potency, µM (top dose mostly 38.3 µM), usual class: inhibitors; 330,000 compounds, 0.31% hits; AID 540303; cell surface uPA generation assay, qHTS; active means well fitted inhibition curve with a large enough effect; inconclusive means small, poorly fitted or top-dose-only effect; inactive means no such curve, though single readings can be large or run the other way; tested in mouse RAW 264.7 cells; further: nearly all actives have a fitted effect of over 55% in size
S2 tox = viability counter-screen for ATXN expression inhibitors. S2 cells (HEK-293 line with an ATXN2-luciferase reporter) viability, CellTiter-Fluor protease fluorescence, 24 h. Potency, µM (highest dose often 56.7 µM), usual class: cytotoxic. 400,000 compounds, 0.49% hits; further: nearly all actives have a fitted effect of over 40% in size
TGFb inhibitor = inhibitors of TGF-b signaling. AID 588855. HepG2 CAGA-GFP TGF-b/SMAD3 reporter, GFP fluorescence, 18 h; TGF-beta stimulated, 500 pg/mL final. Potency, µM (highest dose often 46.1 µM), usual class: inhibitors. 410,000 compounds, 1.2% hits; further: nearly all actives have a fitted effect of over 65% in size
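HEPG2 CAGA-GFP reporter cells (1000/well, DMEM with 1% FBS) received compounds, then recombinant TGF-beta at 500 pg/mL final for 18 hours at 37 degrees C. Per-cell GFP summed per well was normalised to unstimulated and stimulated DMSO controls before curve fitting.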
Giardia killer = Giardia lamblia killing; activity change, % at 7.66 µM, hits read low; Giardia lamblia trophozoite viability; 340,000 compounds, 0.15% hits; in the data active means activity change below about -80%; inconclusive means between about -30% and that limit;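 further: parasites exposed to compound for two days anaerobically before the ATP read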
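Luminescent ATP signal served as the viability read-out, measured 15-30 min after adding ATP detection reagent to trophozoites that had been incubated with compounds for 48 hrs at 37 deg C anaerobically at 100 cells/well.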
TGFb CAGA inh = confirmation of TGF-b signaling inhibitors in HepG2 reporter cells; HepG2 CAGA-GFP TGF-b reporter, GFP fluorescence, 18 h; cells stimulated with TGF-beta, 500 pg/mL; Potency, µM (top dose mostly 46.1 µM), actives largely listed as inhibitors; 1,600 compounds, 63% hits; shares compounds with TGFb inhibitor; further: nearly all actives have a fitted effect of over 65% in size
HepG2 tox-2 = toxic to HepG2 cells in TGF-b counterscreen; 1,600 compounds, 27% hits; Potency, µM (highest dose often 46.1 µM), most hits filed as inhibitors; shares compounds with TGFb inhibitor; HepG2 CAGA-GFP viability, ATP luminescence, 18 h; cells stimulated with TGF-beta, 500 pg/mL; further: nearly all actives have a fitted effect of over 70% in size
TGFb CCL64 inh = TGF-b inhibition, CCL64 orthogonal assay; shares compounds with TGFb inhibitor; CCL64 CAGA-GFP reporter, TGF-b stimulated, GFP fluorescence, 18 h; Potency, µM (titrated, usually from 46.1 µM), most hits filed as inhibitors; 1,600 compounds, 41% hits; AID 720536; further: nearly all actives have a fitted effect of over 65% in size
COP TGFb inh = blocks TGF-b signaling in HepG2 COP reporter; shares compounds with TGFb inhibitor; HepG2 COP-GFP TGF-b reporter, GFP fluorescence, 18 h; cells stimulated by added recombinant TGF-beta; Potency, µM (top dose mostly 46.1 µM), usual class: inhibitors; 1,600 compounds, 3% hits; AID 720537; further: nearly all actives have a fitted effect of over 70% in size
Of the large screens only hits and unclear results are named; the others gave an inactive call (follow-up assays come after a bar, where shown). Unless noted, the call rests on the fitted dose curve; in most records, active means well fitted curve in the direction sought with a large enough effect; inconclusive means small, poorly fitted or top-dose-only effect, or another doubt; inactive means no such curve, though single readings can be large; an effect the other way counts as inactive or inconclusive.

CN1CCN2c3ccccc3CC3(C(=O)OC(C)(C)OC3=O)C2C1 (stereo not drawn)	none (no result: ATXN2 expr inh, uPA generation, S2 tox)
Cc1c(C(=O)Nc2nonc2-c2ccc(F)cc2)oc2ccc(F)cc12	ATXN2 expr inh 28.2µM, S2 tox inconclusive, TGFb inhibitor 11.2µM | TGFb CAGA inh 13µM | HepG2 tox-2 inconclusive | TGFb CCL64 inh inconclusive | COP TGFb inh inactive
CCn1c(=O)c(C(=O)CN2CCN(Cc3ccc4c(c3)OCO4)CC2)c(N)n(Cc2ccccc2)c1=O	none
COc1ccc(S(=O)(=O)Nc2ccc(F)cc2)cc1N(C)S(=O)(=O)c1ccc(Cl)cc1	ATXN2 expr inh inconclusive, TGFb inhibitor inconclusive
CCN(CC)S(=O)(=O)c1cccc(NC(=O)Nc2cccc(C(F)(F)F)c2)c1	HepG2 tox-1 11µM, ATXN2 expr inh 22µM, S2 tox inconclusive, TGFb inhibitor 7.9µM | TGFb CAGA inh 10µM | HepG2 tox-2 inconclusive | TGFb CCL64 inh 8.2µM | COP TGFb inh inactive
CCC(C)NS(=O)(=O)c1ccc(S(=O)(=O)N2CC=C(c3ccc(F)cc3)CC2)cc1 (stereo not drawn)	TGFb inhibitor 8.9µM | TGFb CAGA inh inconclusive | HepG2 tox-2 inactive | TGFb CCL64 inh inconclusive | COP TGFb inh inactive
CC(C)N(c1ccc(C=O)cc1)C(C)C	none (no result: ATXN2 expr inh, uPA generation, S2 tox, Giardia killer)
COc1ccccc1CNS(=O)(=O)c1ccc2c(c1)CC(C)N2C(=O)C1CCC1 (stereo not drawn)	TGFb inhibitor 14µM | TGFb CAGA inh 18µM | HepG2 tox-2 inactive | TGFb CCL64 inh inactive | COP TGFb inh inactive
Clc1ccc2c(SCC3CO3)c3ccccc3nc2c1 (stereo not drawn)	ATXN2 expr inh inconclusive, TGFb inhibitor 7.94µM (no result: S2 tox) | TGFb CAGA inh 16.4µM | HepG2 tox-2 18.4µM | TGFb CCL64 inh 20.6µM | COP TGFb inh 16.4µM
COc1ccccc1/C=C/c1cnccn1	none (no result: ATXN2 expr inh, uPA generation, S2 tox, Giardia killer)
CC(C)(C)NC(=O)[C@H]1CC[C@H]2[C@@H]3CC=C4C=C(C(=O)O)CC[C@]4(C)[C@H]3CC[C@]12C	none (no result: HepG2 tox-1, ATXN2 expr inh, uPA generation, TGFb inhibitor, Giardia killer)
O=C1C=C(N2CCN(c3ccccn3)CC2)C(=O)c2c(O)ccc(O)c21	ATXN2 expr inh inconclusive, S2 tox inconclusive, TGFb inhibitor 7.1µM | TGFb CAGA inh 4.6µM | HepG2 tox-2 9.2µM | TGFb CCL64 inh inconclusive | COP TGFb inh inactive
Cc1cc(C)cc(Nc2nc3ccccc3c(=O)[nH]2)c1	TGFb inhibitor inconclusive
CCCCCCCCOC(=O)c1cc([N+](=O)[O-])c(Sc2ncnc3nc[nH]c23)c([N+](=O)[O-])c1	HepG2 tox-1 13µM, ATXN2 expr inh inconclusive, TGFb inhibitor 7.1µM (no result: S2 tox) | TGFb CAGA inh 21µM | HepG2 tox-2 8.2µM | TGFb CCL64 inh 5.8µM | COP TGFb inh inconclusive
COc1ccc(NC(=O)Nc2ccc3c(c2)C(=O)N([C@H](C)CO)C[C@H](C)[C@@H](CN(C)Cc2ccc(Cl)c(Cl)c2)OCCCC[C@@H](C)O3)cc1	S2 tox inconclusive (no result: uPA generation, Giardia killer)
Cc1ccc(NS(=O)(=O)c2ccc(OCC(=O)Nc3cccc([N+](=O)[O-])c3)c(C)c2)cc1	ATXN2 expr inh inconclusive, S2 tox inconclusive, TGFb inhibitor 11µM (no result: uPA generation) | TGFb CAGA inh inactive | HepG2 tox-2 inactive | TGFb CCL64 inh inactive | COP TGFb inh inactive
CCOC(=O)C1CCC(CN(Cc2ccc(OC)cc2)S(=O)(=O)c2ccc(F)c(C(=O)Nc3ccc(C)c(C)c3)c2)CC1 (stereo not drawn)	TGFb inhibitor inconclusive (no result: uPA generation, Giardia killer)
